Measured values reported in PubChem BioAssay (NCI).
About 83,000 compounds went through this panel and 20% of them were active in at least one assay; those are over-represented in the sample as a whole.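 Results are percent growth after 48 hours of single-concentration exposure. 100 means growth as in untreated cells, lower positive values show inhibition; negative values down to -100 show cell death.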 Active and inactive are the calls of the source. Rule for the calls: active = growth percent below 10; inactive = the rest.

Assays:
Assay in all cases: NCI-60 one-dose screen, 48 h (100 = growth as untreated, 0 = no growth, -100 = all killed)
Conditions in all cases: 10 µM unless noted
HCT-15 colon = test system: HCT-15 colon
HT29 colon = test system: HT29 colon
SNB-75 CNS = test system: SNB-75 CNS
SNB-19 CNS = test system: SNB-19 CNS
U251 CNS = test system: U251 CNS
PC-3 prostate = test system: PC-3 prostate
SK-MEL-5 melanoma = test system: SK-MEL-5 melanoma
LOX IMVI melanoma = test system: LOX IMVI melanoma
SK-MEL-2 melanoma = test system: SK-MEL-2 melanoma
EKVX NSCLC = test system: EKVX NSCLC
SN12C renal = test system: SN12C renal
UO-31 renal = test system: UO-31 renal
TK-10 renal = test system: TK-10 renal
ACHN renal = test system: ACHN renal
CAKI-1 renal = test system: CAKI-1 renal
A498 renal = test system: A498 renal
CCRF-CEM leukemia = test system: CCRF-CEM leukemia
MOLT-4 leukemia = test system: MOLT-4 leukemia
UACC-62 melanoma = test system: UACC-62 melanoma
SK-MEL-28 melanoma = test system: SK-MEL-28 melanoma

Measured: growth

COC(=O)[C@]12CC[C@@H](C)[C@H](C)[C@@H]1C1=CC(=O)[C@@H]3[C@@]4(C)C[C@@H](O)[C@H](O)[C@@]5(C)COC(=C45)C[C@@]3(C)[C@]1(C)CC2
inactive: HCT-15 colon 26.5% | HT29 colon 27.4% | SNB-75 CNS 32.8% | SNB-19 CNS 60.8% | U251 CNS 39.5% | PC-3 prostate 49.2% | SK-MEL-5 melanoma 41.3% | LOX IMVI melanoma 57% | SK-MEL-2 melanoma 33.6% | EKVX NSCLC 75.8% | SN12C renal 55% | UO-31 renal 65.8% | TK-10 renal 83.3% | ACHN renal 69.5% | CAKI-1 renal 71.1% | A498 renal 37.5% | CCRF-CEM leukemia 59.7% | MOLT-4 leukemia 24.6%

C=C1C(=O)O[C@H]2[C@H]1CC/C(Cn1cc(-c3ccc(F)cc3)nn1)=C\CC[C@@]1(C)O[C@@H]21
active: HCT-15 colon -78.8% | HT29 colon -84.8% | LOX IMVI melanoma -89.3% | SN12C renal -13.6% | UO-31 renal -80.8% | TK-10 renal -92.9% | ACHN renal -19.7% | CAKI-1 renal -12.9% | CCRF-CEM leukemia -36.6% | MOLT-4 leukemia -25.4%
inactive: SNB-75 CNS 85.5% | SNB-19 CNS 66.8% | U251 CNS 20.7% | PC-3 prostate 28.5% | SK-MEL-5 melanoma 36.3% | SK-MEL-2 melanoma 14.9% | EKVX NSCLC 68.4% | A498 renal 27.4%

O=S(=O)(NCCNc1cc(-c2cn(-c3ccccc3)nc2-c2cccc(O)c2)ccn1)c1ccc(F)cc1
inactive: SNB-75 CNS 45.6% | SNB-19 CNS 46.5% | U251 CNS 17.4% | PC-3 prostate 15.1% | LOX IMVI melanoma 27.7% | SK-MEL-2 melanoma 22.2% | EKVX NSCLC 56.1% | SN12C renal 44.2% | UO-31 renal 20.1% | TK-10 renal 46.2% | ACHN renal 27.3% | CAKI-1 renal 37.1% | A498 renal 36.2%
active: HCT-15 colon 6.55% | HT29 colon 1.75% | SK-MEL-5 melanoma -12% | CCRF-CEM leukemia 5.95% | MOLT-4 leukemia 4.37%

c1ccc(CN2C(c3ccccc3)=Nc3ccccc3C2c2c[nH]c3ccccc23)cc1 (centres undefined)
inactive: HCT-15 colon 35.6% | HT29 colon 15.1% | SNB-75 CNS 59.2% | SNB-19 CNS 49.1% | U251 CNS 35.7% | PC-3 prostate 29.8% | SK-MEL-5 melanoma 42.4% | LOX IMVI melanoma 15.4% | SK-MEL-2 melanoma 69% | EKVX NSCLC 37.3% | SN12C renal 36.4% | UO-31 renal 24.5% | TK-10 renal 45.8% | ACHN renal 51.4% | CAKI-1 renal 35.9% | A498 renal 63.6%
active: MOLT-4 leukemia 2.6%

COc1ccc2c3c(c4ccccc4cc13)C(=O)N(CCN(C)CCN)C2=O
inactive: SK-MEL-2 melanoma 22.3%
active: HCT-15 colon -67.1% | HT29 colon -65.2% | SNB-75 CNS 8.84% | SNB-19 CNS -36.9% | U251 CNS -86.3% | PC-3 prostate -63.2% | SK-MEL-5 melanoma -98% | LOX IMVI melanoma -84.8% | EKVX NSCLC -48% | SN12C renal -63.3% | UO-31 renal -83.7% | TK-10 renal -73.8% | ACHN renal -71.6% | CAKI-1 renal 3.18% | A498 renal -48.8% | CCRF-CEM leukemia -65.1% | MOLT-4 leukemia -32.5%

CC(=O)O[C@@H]1CCN2C(=O)N(C)c3ccccc3[C@@H]2C1
inactive: HCT-15 colon 103% | HT29 colon 104% | SNB-75 CNS 89% | SNB-19 CNS 98.3% | U251 CNS 102% | PC-3 prostate 89.1% | SK-MEL-5 melanoma 104% | LOX IMVI melanoma 98.6% | SK-MEL-2 melanoma 102% | EKVX NSCLC 114% | SN12C renal 98.9% | UO-31 renal 94.5% | TK-10 renal 99.6% | ACHN renal 98.6% | CAKI-1 renal 95.3% | A498 renal 114% | CCRF-CEM leukemia 105% | MOLT-4 leukemia 99.6%

Cc1cc(C)c(NC(=O)c2sc3nc4c(cc3c2N)CCCC4)c(C)c1
inactive: HCT-15 colon 32.1% | HT29 colon 13.9% | SNB-75 CNS 18.5% | SNB-19 CNS 43.4% | U251 CNS 27.7% | PC-3 prostate 54% | SK-MEL-5 melanoma 50.1% | LOX IMVI melanoma 37.6% | SK-MEL-2 melanoma 16.8% | EKVX NSCLC 76.7% | SN12C renal 50% | UO-31 renal 62.1% | TK-10 renal 64.7% | ACHN renal 55.8% | CAKI-1 renal 53.1% | A498 renal 12.7% | CCRF-CEM leukemia 20.4% | MOLT-4 leukemia 29.9%

COc1cccc(-c2nn(-c3ccccc3)cc2-c2ccnc(NCCNS(=O)(=O)c3ccc(C(F)(F)F)cc3)c2)c1
active: HT29 colon -14.6% | PC-3 prostate 5.74% | SK-MEL-5 melanoma -94.7% | LOX IMVI melanoma 4.44% | SK-MEL-2 melanoma -11.3% | SN12C renal -36.1% | ACHN renal 8.66% | A498 renal 4.35% | CCRF-CEM leukemia 8.23% | MOLT-4 leukemia -16.7%
inactive: HCT-15 colon 11.9% | SNB-75 CNS 46.8% | SNB-19 CNS 21.8% | U251 CNS 15.4% | EKVX NSCLC 29.4% | UO-31 renal 11.7% | TK-10 renal 27.3% | CAKI-1 renal 16.8%

CCc1ccccc1NC(=O)c1sc2nc3c(cc2c1N)CCCC3
inactive: HCT-15 colon 28.1% | HT29 colon 13.5% | SNB-75 CNS 12.3% | SNB-19 CNS 37.6% | U251 CNS 27.8% | PC-3 prostate 52.9% | SK-MEL-5 melanoma 34.8% | LOX IMVI melanoma 36.5% | SK-MEL-2 melanoma 31.8% | EKVX NSCLC 72.9% | SN12C renal 34.9% | UO-31 renal 48.9% | TK-10 renal 59.5% | ACHN renal 48.2% | CAKI-1 renal 45.6% | CCRF-CEM leukemia 18.3% | MOLT-4 leukemia 25.4%
active: A498 renal 6.65%

N#CCCCCCn1c2ccccc2c2c3[nH]c(=O)[nH]c(=O)c3c3c4ccccc4n(CCCCCC#N)c3c21
inactive: HCT-15 colon 86.6% | HT29 colon 27% | SNB-75 CNS 26.3% | SNB-19 CNS 55.6% | U251 CNS 28.9% | PC-3 prostate 64.3% | SK-MEL-5 melanoma 28.6% | LOX IMVI melanoma 31.9% | SK-MEL-2 melanoma 78.5% | EKVX NSCLC 80.7% | UO-31 renal 61.1% | ACHN renal 54% | CAKI-1 renal 93.2% | A498 renal 54.5% | CCRF-CEM leukemia 74.5% | MOLT-4 leukemia 69.5%

Fc1ccc(Nc2ccc3c(OCCCN4CCOCC4)cccc3n2)cc1F
active: HT29 colon 6.29% | LOX IMVI melanoma 6.82%
inactive: HCT-15 colon 34% | SNB-75 CNS 66.6% | SNB-19 CNS 90.5% | U251 CNS 64.2% | PC-3 prostate 80.5% | UACC-62 melanoma 62.4% | SK-MEL-28 melanoma 80.4% | SK-MEL-2 melanoma 95.2% | EKVX NSCLC 81.4% | SN12C renal 81.6% | UO-31 renal 63.8% | TK-10 renal 92.4% | ACHN renal 78.3% | CAKI-1 renal 82.3% | A498 renal 69.7% | CCRF-CEM leukemia 69.4% | MOLT-4 leukemia 53%

N#CC1c2ccccc2-c2ccccc2N1C(=O)c1ccccc1 (centres undefined)
inactive: HCT-15 colon 12.4% | HT29 colon 12.3% | SNB-75 CNS 39.8% | SNB-19 CNS 53.6% | U251 CNS 18.4% | PC-3 prostate 26.6% | UACC-62 melanoma 22.3% | LOX IMVI melanoma 29.9% | SK-MEL-28 melanoma 58.3% | SK-MEL-2 melanoma 72.7% | EKVX NSCLC 29.5% | SN12C renal 33.3% | UO-31 renal 42.5% | TK-10 renal 63.9% | ACHN renal 30.1% | CAKI-1 renal 37.4% | CCRF-CEM leukemia 41.7% | MOLT-4 leukemia 35.8%
active: A498 renal 8.67%

COc1cccc(-c2nn(-c3ccccc3)cc2-c2ccnc(NCCNS(=O)(=O)c3cccc(F)c3)c2)c1
inactive: HCT-15 colon 24.3% | HT29 colon 16.9% | SNB-75 CNS 70.6% | SNB-19 CNS 37.2% | U251 CNS 27% | PC-3 prostate 19.1% | SK-MEL-5 melanoma 26.7% | LOX IMVI melanoma 38.3% | SK-MEL-2 melanoma 16.2% | EKVX NSCLC 44.6% | SN12C renal 33.8% | UO-31 renal 15.7% | TK-10 renal 36.7% | CAKI-1 renal 35.9% | A498 renal 47.7% | CCRF-CEM leukemia 12.3%
active: MOLT-4 leukemia 4.55%

Nc1c(C(=O)Nc2c(Cl)cccc2Cl)sc2nc3c(cc12)CCCC3
inactive: HCT-15 colon 41.9% | HT29 colon 43.3% | SNB-75 CNS 71.6% | SNB-19 CNS 82.8% | U251 CNS 74.1% | PC-3 prostate 80% | SK-MEL-5 melanoma 83.1% | LOX IMVI melanoma 59.4% | SK-MEL-2 melanoma 75.8% | EKVX NSCLC 102% | SN12C renal 69.6% | TK-10 renal 90.2% | ACHN renal 87.7% | CAKI-1 renal 79.3% | A498 renal 79.7% | CCRF-CEM leukemia 55.1% | MOLT-4 leukemia 46.9%

COc1ccc(-c2cc(-c3cccs3)n(N=O)c(=O)c2C#N)cc1
inactive: HCT-15 colon 129% | HT29 colon 107% | SNB-75 CNS 88.9% | SNB-19 CNS 99.1% | U251 CNS 112% | PC-3 prostate 104% | UACC-62 melanoma 95.4% | LOX IMVI melanoma 96.3% | SK-MEL-28 melanoma 124% | SK-MEL-2 melanoma 105% | EKVX NSCLC 115% | SN12C renal 95.8% | UO-31 renal 89.4% | TK-10 renal 114% | ACHN renal 109% | CAKI-1 renal 102% | CCRF-CEM leukemia 58.1% | MOLT-4 leukemia 107%

CCCCCCCC(=O)SCC/C=C/[C@@H]1CC(=O)NCc2cccc(n2)CN(Cc2ccc(Cl)cc2)CC(=O)N[C@@H](C(C)C)C(=O)O1
active: HT29 colon -2.23% | U251 CNS -48.2% | PC-3 prostate 9.67% | SK-MEL-5 melanoma -84.6% | LOX IMVI melanoma -61.5% | SK-MEL-2 melanoma 1.04% | UO-31 renal -5.27% | TK-10 renal -6.26% | ACHN renal -15.5% | CAKI-1 renal -7.97% | CCRF-CEM leukemia 7.54% | MOLT-4 leukemia 3.43%
inactive: HCT-15 colon 20.7% | SNB-75 CNS 18.6% | SNB-19 CNS 15.3% | EKVX NSCLC 32.5% | SN12C renal 21.6%
